Screening data (PubChem BioAssay)
Compounds with a hit are over-represented: about 3.4% of the library has one in this group of screens.
MITF TRPM1 HTS: increases MITF-driven TRPM1 promoter luciferase signal; SK-MEL-5 TRPM1-promoter luciferase, 24 h; % of positive control, neutral wells = 0; activation, % at 12.5 µM; hit rate 0.75% among 300,000; AID 588334;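 active = mean activation of at least 80% with every replicate also reaching 80%; inconclusive = mean reaches 80% but some replicate falls short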;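 note: 0% = neutral control wells and 100% = parthenolide positive control wells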
Env fusion inh: HIV envelope-mediated fusion inhibition | HeLa-JRFL Env/CEM21 cell fusion, luciferase | inhibition, % at 12.3 µM | hit rate 1.1% among 360,000 | AID 651610;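 active = mean replicate inhibition score of at least 50 and every replicate individually at or above 50; inconclusive = only one of the two criteria met; inactive = mean below 50 and not all replicates reaching 50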;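 note: 0% = plate neutral controls and 100% = maraviroc near 300 nM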
miR-122 sensor: inhibitors of miR-122 in Huh7 cells; Huh7 miR-122 Renilla luciferase sensor, 48 h; neutral wells = 0, positive control = 100; activation (reporter increase), % at 12.5 µM; hit rate 0.3% among 340,000; AID 602342;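 active = mean replicate activation score at least 90 and every replicate individually at or above 90; inconclusive = only one of the two criteria met; inactive = neither criterion met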;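 note: higher luciferase means less miR-122 activity so hits act as miR-122 inhibitors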
Wnt act: Wnt/beta-catenin pathway activation; AID 743398; Wnt/beta-catenin reporter cell assay, activator, plate reader; activation, % at 9.35 µM; hit rate 1.2% among 300,000; in the data active = activation above about 30%, passing the limit was not always enough; inconclusive = no clear call, values can overlap the other calls;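 note: 0% = neutral control wells and 100% = positive control wells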
esBAF inh: SWI/SNF esBAF complex inhibition; reporter increase, % at 12.5 µM; hit rate 2% among 350,000; mouse ES cells, Bmi1-luciferase knock-in reporter, 24 h; 100% = twice the neutral-well signal; AID 602393; in the data active = activation above about 40%; inconclusive = no clear call, values can overlap the other calls;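 note: 0% = median of the plate's neutral control wells and 100% = double that signal; a rise in the Bmi1 reporter signal indicates esBAF inhibition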
Numbers without * were called inactive; i = inactive; ? = inconclusive; . = not tested or not shown; [ ] = another dose, or the depositor's remark.

SMILES | MITF TRPM1 HTS | Env fusion inh | miR-122 sensor | Wnt act | esBAF inh
Cc1noc(C)c1S(=O)(=O)Nc1ccc2c(c1)CC(=O)N([C@@H](C)CO)C[C@@H](C)[C@@H](CN(C)S(C)(=O)=O)O2 | . | 1[16.7 µM] | 0[16.7 µM] | . | 0
COC1CCN(C(=O)C2CCC(=O)N(C3CCCCCC3)C2)CC1 (configuration not stated) | 68 | -27 | -11 | 23 | 56*
O=C(C1CC1)N1C[C@@H]2[C@H](c3ccccc31)[C@@H](CO)N2C(=O)Nc1cccc(F)c1 | . | . | 40[16.7 µM] | . | -3
Cc1cc(OC(C)C(N)=O)nc(-c2ccccc2)n1 (configuration not stated) | -4 | 2 | 3 | 39* | 10
COc1ccc(OCc2cc(C(=O)N3C[C@@H](C)O[C@@H](C)C3)no2)c(Cl)c1 | 70 | . | -6 | 13 | 42*
CCC(=O)N1CCN(c2nc3ccc(Br)cc3s2)CC1 | 71 | -24 | -14 | 20 | 75*
CN1c2ccc(Br)cc2[C@@H]2[C@@H](CCN2C(=O)C2CCCCC2)[C@@H]1CO | . | . | -5[16.7 µM] | . | 4
CC(=O)c1ccc(N/C=C/C(=O)c2ccc(Br)cc2)cc1 | . | -47 | -4 | 1 | 46*
C[C@H](CO)N1C[C@H](C)[C@@H](CN(C)Cc2ccncc2)Oc2ccc(NS(=O)(=O)c3cccs3)cc2CC1=O | . | 10[16.7 µM] | 3[16.7 µM] | . | 4
C[C@@H]1CN([C@H](C)CO)C(=O)c2cccc(NC(=O)c3cnccn3)c2O[C@H]1CN(C)Cc1ccccc1 | . | 64*[16.7 µM] | 11[16.7 µM] | . | -3
CC(=O)c1cccc(NC(=O)Nc2ccc3c(c2)CCC3)c1 | 97* | -31 | -6 | 19 | 66*
C[C@@H]1CCCCO[C@H](CN(C)S(=O)(=O)c2ccc(F)cc2)[C@H](C)CN([C@H](C)CO)C(=O)c2cc(NC(=O)Nc3ccc(F)cc3)ccc2O1 | . | -33[16.7 µM] | 2[16.7 µM] | . | 10
CC(C)Cc1ccc(-c2cc3nc(NCC4CC4)ccn3n2)cc1 | . | -42 | 0 | -1 | 83*
O=C(COC(=O)c1cc(Cl)ccc1O)c1ccc2c(c1)OCO2 | ? | -55 | . | ? | .
O=C(CSc1nc2ccc([N+](=O)[O-])cc2[nH]1)NC1CCCCCC1 | -5 | 116* | 328* | . | .
Nc1ccc(-c2nc3ncccc3o2)c(O)c1 | 95* | -69 | . | 18 | 57*
C[C@@H]1CN([C@@H](C)CO)C(=O)c2cc(NC(=O)Nc3cccc4ccccc34)ccc2O[C@@H]1CN(C)Cc1ccc(C(=O)O)cc1 | . | . | -2[16.7 µM] | . | -1
Cc1ccc(C(=O)Nc2ccc3c(c2)OCO3)cc1Cl | 87* | -128 | -2 | 46* | 39
O=C1CC[C@@H](O)CCN1CC[C@H](Sc1ccc(Br)cc1)c1ccccc1 | 11 | -35 | -4 | 1 | 3
CCCC(=O)Nc1ccc2c(c1)OC[C@H](C)N(C(=O)CN(C)C)C[C@H](C)[C@H](OC)CN(C)C2=O | . | ? | . | . | -4
CO[C@@H]1CN(C)C(=O)c2ccc(NS(=O)(=O)c3ccc(Oc4ccccc4)cc3)cc2OC[C@@H](C)NC[C@@H]1C | . | 56*[16.7 µM] | . | . | -2
O=C(Nc1ccc2ccccc2c1)c1cc(F)c(F)cc1Cl | . | -80 | 1 | 15 | 78*
C[C@H](CO)N1C[C@H](C)[C@H](CN(C)Cc2ccc(C(F)(F)F)cc2)Oc2c(NC(=O)C3CC3)cccc2C1=O | . | -22[16.7 µM] | 13[16.7 µM] | . | 7
CN(CC(=O)Nc1cc(S(=O)(=O)N2CCCCCC2)ccc1Cl)Cc1ccc2c(c1)OCO2 | . | 40 | 0 | -4 | -32
C[C@H]1CN([C@@H](C)CO)C(=O)c2cccc(NS(=O)(=O)c3cccs3)c2O[C@H]1CN(C)CC1CC1 | . | 5[16.7 µM] | -3[16.7 µM] | . | -3
SMILES | MITF TRPM1 HTS | Env fusion inh | miR-122 sensor | Wnt act | esBAF inh
C[C@H]1CCCCO[C@@H](CN(C)C(=O)Nc2ccc(C(F)(F)F)cc2)[C@@H](C)CN([C@@H](C)CO)C(=O)c2cc(NS(=O)(=O)c3ccccc3)ccc2O1 | . | 64*[16.7 µM] | 19[16.7 µM] | . | -4
C[C@H](CO)N1C[C@H](C)[C@@H](CN(C)Cc2ccc3c(c2)OCO3)OCCCC[C@H](C)Oc2ccc(NC(=O)C3CCCCC3)cc2C1=O | . | -42[16.7 µM] | 2[16.7 µM] | . | -2
C[C@H]1CCCCO[C@@H](CN(C)C(=O)Nc2ccc3c(c2)OCO3)[C@@H](C)CN([C@@H](C)CO)C(=O)c2cc(NC(=O)NC3CCCCC3)ccc2O1 | . | 2[16.7 µM] | -10[16.7 µM] | . | 3
CCSc1nsc(NC(=O)Nc2cccc(OC)c2)n1 | 56 | -4 | . | 15 | 17
O=C(C1CCCCC1)N1CCCC(c2nc3c(nnn3Cc3ccccc3)c(=O)[nH]2)C1 (configuration not stated) | -2 | 79* | -6 | . | -3
C[C@H](CO)N1C[C@H](C)[C@H](CN(C)C(=O)N[C@H](C)c2ccccc2)OCc2ccccc2-c2c(n(C)c3ccccc23)C1=O | . | 75* | -5 | -1 | 6
COc1ccccc1NS(=O)(=O)c1cccc(NC(=O)Nc2ccccc2)c1 | 11 | 11 | 68 | -3 | .
CCOC(=O)c1c(-c2ccccc2)nc2cc(C)ccn12 | . | -184 | -19 | 21 | 52*
CC(=O)NCCC(=O)Nc1nc2ccc(Oc3ccccc3)cc2s1 | 109* | -21 | 4 | 24 | 22
COc1ccc(C(=O)Nc2ccc3ccccc3c2)cc1OC | . | -104 | -5 | 15 | 86*
COc1ccccc1Nc1nc(Cl)nc(NC(C)(C)C)n1 | -6 | 5 | . | 0 | .
CCC(=O)N1C[C@H](C)[C@@H](OC)CN(C)C(=O)c2ccc(NC(=O)Nc3ccc(Cl)cc3)cc2OC[C@H]1C | . | -14[16.7 µM] | . | . | 11
CCC1(c2ccccc2)NC(=O)N(CC(=O)Nc2cc(S(=O)(=O)N3CCCCCC3)ccc2OC)C1=O (configuration not stated) | -11 | 12 | . | -4 | .
C[C@H](CO)N1C[C@H](C)[C@H](CN(C)Cc2ccc(C(=O)Nc3ccccc3N)cc2)Oc2ccc(NC(=O)Nc3cccc4ccccc34)cc2CC1=O | . | -24[16.7 µM] | 96*[16.7 µM] | . | -25
Cc1noc(C)c1S(=O)(=O)Nc1ccc2c(c1)C(=O)N([C@H](C)CO)C[C@@H](C)[C@H](CN(C)C(=O)Nc1ccc3c(c1)OCO3)O2 | . | . | -4[16.7 µM] | . | -5
COC(=O)c1sccc1-c1ccc(C(=O)Nc2cccnc2)o1 | 97* | -112 | 0 | 5 | 20
CCOC(=O)c1[nH]c2ccccc2c1CCCN1C(=O)c2ccccc2C1=O | -2 | -11 | -1 | -9 | .
CC(C)NC(=O)N(C)C[C@H]1Oc2ccc(NC(=O)CCCN(C)C)cc2C(=O)N([C@H](C)CO)C[C@@H]1C | . | . | -3[16.7 µM] | . | -2
O=C(NC1CC(=O)c2sccc21)c1ccc(Cl)cc1Cl (configuration not stated) | 57 | -7 | 8 | 7 | 43*
CC(C)NC(=O)N(C)C[C@H]1Oc2ccc(NC(=O)Cc3cn(C)c4ccccc34)cc2C(=O)N([C@@H](C)CO)C[C@@H]1C | . | . | 37[16.7 µM] | . | -2
C=CCNc1oc(-c2cccc3ccccc23)nc1C#N | 28 | . | 2 | . | 24
Cc1ccc(C(O)P(=O)(OC2CCCCC2)OC2CCCCC2)cc1 (configuration not stated) | . | -60 | 49 | . | -1
COc1ccc(-c2cc3ccccc3cn2)cc1 | 18 | . | -1 | 27 | -24
COc1cc(Cl)ccc1OCc1cc(C(=O)NCc2cc(C(C)C)no2)no1 | 60 | -42 | 6 | 51* | 79*
CC1=C(C(=O)N(C)C)CC(CC(=O)NC2CCCCC2)C(=O)N1CCC1=CCCCC1 (configuration not stated) | . | 9 | -2 | -2 | 70*
CN(C)C=NC(=O)c1cc(C(=O)c2ccccc2Cl)c[nH]1 | -10 | 6 | . | -1 | .
COc1cccc(NS(=O)(=O)c2cc(C)sc2C)c1 | 13 | . | 121* | . | .
COCCNc1oc(-c2ccc(F)cc2)nc1C#N | 27 | . | -4 | 6 | 24
NC(=O)C1CCN(c2nc(-c3ccccc3F)cs2)CC1 | 88* | -109 | 5 | ? | 38
